Results published in the supplement of paper PMC7411054.

Tests used:
Conditions in all cases: treatment time: 24 h
HepG2-ACTB-RAB5A = assay: lowest phenotypically active concentration; higher = less potent
How it was run: (§1)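 The reporter lines, fifteen in total and built by gene editing in A549, HepG2 and WPMY1 cells, used BFP for segmentation alongside GFP and RFP/FusionRed markers. Each was treated at 0.3, 1, 3 or 9 µM for 24 h in four wells and then imaged live, with live-cell features normalised to solvent control wells. Deviation meant ≥3 of 4 wells beyond the 95th percentile of control Euclidean distances; reproducibility meant a median replicate Pearson correlation above the 95th percentile of non-replicates. Only conditions meeting both were scored as phenotypically active.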

HepG2-CANX-COX4 = assay: as above
How it was run: as §1

HepG2-TP53BP1-CLTA = assay: as above
How it was run: as §1

HepG2-TUBA1B-RELA = assay: as above
How it was run: as §1

WPMY1-ACTB-RAB5A [1] = assay: as above
How it was run: as §1

WPMY1-CANX-COX4 = assay: as above
How it was run: as §1

WPMY1-GM130-SQSTM1 = assay: as above
How it was run: as §1

WPMY1-TP53BP1-CLTA = assay: as above
How it was run: as §1

WPMY1-TUBA1B-RELA = assay: as above
How it was run: as §1

WPMY1-ACTB-RAB5A [2] = assay: phenotypically active (imaging signature differs from DMSO and reproducible) at any of 0.3-9 uM (binary (1 = active, 0 = inactive)); higher = active
How it was run: as §1

COc1c(Nc2cc(C)[nH]n2)nc(Sc2ccc(S(=O)(=O)Cc3cccc([N+](=O)[O-])c3F)cc2F)nc1N1CCOCC1 [Centrinone]
9 µM: lowest phenotypically active concentration (HepG2-ACTB-RAB5A)
3 µM: lowest phenotypically active concentration (HepG2-CANX-COX4) | lowest phenotypically active concentration (HepG2-TP53BP1-CLTA) | lowest phenotypically active concentration (HepG2-TUBA1B-RELA) | lowest phenotypically active concentration (WPMY1-CANX-COX4) | lowest phenotypically active concentration (WPMY1-GM130-SQSTM1) | lowest phenotypically active concentration (WPMY1-TP53BP1-CLTA) | lowest phenotypically active concentration (WPMY1-TUBA1B-RELA)
active: phenotypically active (WPMY1-ACTB-RAB5A [2]) 1
1 µM: lowest phenotypically active concentration (WPMY1-ACTB-RAB5A [1])

OC[C@H]1O[C@@H](n2cnc3c(NCc4ccco4)ncnc32)[C@H](O)[C@@H]1O [Kinetin riboside]
1 µM: lowest phenotypically active concentration (HepG2-ACTB-RAB5A) | lowest phenotypically active concentration (HepG2-CANX-COX4) | lowest phenotypically active concentration (HepG2-TUBA1B-RELA) | lowest phenotypically active concentration (WPMY1-ACTB-RAB5A [1]) | lowest phenotypically active concentration (WPMY1-GM130-SQSTM1) | lowest phenotypically active concentration (WPMY1-TP53BP1-CLTA)
3 µM: lowest phenotypically active concentration (HepG2-TP53BP1-CLTA) | lowest phenotypically active concentration (WPMY1-CANX-COX4) | lowest phenotypically active concentration (WPMY1-TUBA1B-RELA)
active: phenotypically active (WPMY1-ACTB-RAB5A [2]) 1

CNC(=O)Nc1ccc(-c2nc(N3CC4CCC(C3)O4)c3cnn(C4CCC5(CC4)OCCO5)c3n2)cc1
≤ 0.3 µM: lowest phenotypically active concentration (HepG2-ACTB-RAB5A) | lowest phenotypically active concentration (HepG2-CANX-COX4) | lowest phenotypically active concentration (HepG2-TP53BP1-CLTA) | lowest phenotypically active concentration (HepG2-TUBA1B-RELA) | lowest phenotypically active concentration (WPMY1-ACTB-RAB5A [1]) | lowest phenotypically active concentration (WPMY1-CANX-COX4) | lowest phenotypically active concentration (WPMY1-GM130-SQSTM1) | lowest phenotypically active concentration (WPMY1-TP53BP1-CLTA) | lowest phenotypically active concentration (WPMY1-TUBA1B-RELA)
active: phenotypically active (WPMY1-ACTB-RAB5A [2]) 1

CCCCc1oc2ccccc2c1C(=O)c1cc(I)c(OCCN(CC)CC)c(I)c1 [amiodarone]
9 µM: lowest phenotypically active concentration (HepG2-ACTB-RAB5A) | lowest phenotypically active concentration (HepG2-CANX-COX4) | lowest phenotypically active concentration (HepG2-TP53BP1-CLTA) | lowest phenotypically active concentration (WPMY1-ACTB-RAB5A [1]) | lowest phenotypically active concentration (WPMY1-CANX-COX4) | lowest phenotypically active concentration (WPMY1-GM130-SQSTM1) | lowest phenotypically active concentration (WPMY1-TP53BP1-CLTA) | lowest phenotypically active concentration (WPMY1-TUBA1B-RELA)
3 µM: lowest phenotypically active concentration (HepG2-TUBA1B-RELA)
active: phenotypically active (WPMY1-ACTB-RAB5A [2]) 1

Cc1ccc([N+](=O)[O-])cc1S(=O)(=O)N(C)/N=C/c1cnc2ccc(Br)cn12
≤ 0.3 µM: lowest phenotypically active concentration (HepG2-ACTB-RAB5A) | lowest phenotypically active concentration (HepG2-CANX-COX4) | lowest phenotypically active concentration (HepG2-TP53BP1-CLTA) | lowest phenotypically active concentration (HepG2-TUBA1B-RELA) | lowest phenotypically active concentration (WPMY1-ACTB-RAB5A [1]) | lowest phenotypically active concentration (WPMY1-CANX-COX4) | lowest phenotypically active concentration (WPMY1-GM130-SQSTM1) | lowest phenotypically active concentration (WPMY1-TP53BP1-CLTA) | lowest phenotypically active concentration (WPMY1-TUBA1B-RELA)
active: phenotypically active (WPMY1-ACTB-RAB5A [2]) 1

CN1CCC(=C2c3ccccc3CC(=O)c3sccc32)CC1 [ketotifen]
active: phenotypically active (WPMY1-ACTB-RAB5A [2]) 1
9 µM: lowest phenotypically active concentration (HepG2-ACTB-RAB5A) | lowest phenotypically active concentration (HepG2-CANX-COX4) | lowest phenotypically active concentration (HepG2-TP53BP1-CLTA) | lowest phenotypically active concentration (WPMY1-ACTB-RAB5A [1]) | lowest phenotypically active concentration (WPMY1-CANX-COX4) | lowest phenotypically active concentration (WPMY1-GM130-SQSTM1) | lowest phenotypically active concentration (WPMY1-TP53BP1-CLTA) | lowest phenotypically active concentration (WPMY1-TUBA1B-RELA)
3 µM: lowest phenotypically active concentration (HepG2-TUBA1B-RELA)

Nc1cccc(-c2cc3c(Oc4cccc(O)c4)ncnc3[nH]2)c1
active: phenotypically active (WPMY1-ACTB-RAB5A [2]) 1
1 µM: lowest phenotypically active concentration (HepG2-ACTB-RAB5A)
9 µM: lowest phenotypically active concentration (HepG2-CANX-COX4) | lowest phenotypically active concentration (WPMY1-CANX-COX4) | lowest phenotypically active concentration (WPMY1-GM130-SQSTM1) | lowest phenotypically active concentration (WPMY1-TUBA1B-RELA)
3 µM: lowest phenotypically active concentration (HepG2-TP53BP1-CLTA) | lowest phenotypically active concentration (HepG2-TUBA1B-RELA) | lowest phenotypically active concentration (WPMY1-ACTB-RAB5A [1]) | lowest phenotypically active concentration (WPMY1-TP53BP1-CLTA)

COc1cc(N2CCOCC2)ccc1Nc1ncc(Cl)c(Nc2ccccc2NS(C)(=O)=O)n1
3 µM: lowest phenotypically active concentration (HepG2-ACTB-RAB5A) | lowest phenotypically active concentration (HepG2-CANX-COX4) | lowest phenotypically active concentration (HepG2-TP53BP1-CLTA) | lowest phenotypically active concentration (HepG2-TUBA1B-RELA) | lowest phenotypically active concentration (WPMY1-TUBA1B-RELA)
active: phenotypically active (WPMY1-ACTB-RAB5A [2]) 1
9 µM: lowest phenotypically active concentration (WPMY1-ACTB-RAB5A [1]) | lowest phenotypically active concentration (WPMY1-CANX-COX4) | lowest phenotypically active concentration (WPMY1-GM130-SQSTM1) | lowest phenotypically active concentration (WPMY1-TP53BP1-CLTA)

C[C@H]1[C@H]2CC[C@H]3[C@@H]4CC=C5C[C@@H](N(C)C)CC[C@]5(C)[C@H]4CC[C@]23CN1C [Conessine]
active: phenotypically active (WPMY1-ACTB-RAB5A [2]) 1
3 µM: lowest phenotypically active concentration (HepG2-TUBA1B-RELA) | lowest phenotypically active concentration (WPMY1-CANX-COX4) | lowest phenotypically active concentration (WPMY1-TP53BP1-CLTA)
1 µM: lowest phenotypically active concentration (HepG2-TP53BP1-CLTA) | lowest phenotypically active concentration (WPMY1-GM130-SQSTM1)
9 µM: lowest phenotypically active concentration (HepG2-ACTB-RAB5A) | lowest phenotypically active concentration (HepG2-CANX-COX4) | lowest phenotypically active concentration (WPMY1-ACTB-RAB5A [1]) | lowest phenotypically active concentration (WPMY1-TUBA1B-RELA)
